Experimental data: PubChem BioAssay (NCI)
Compounds without any hit were thinned out: in the full panel of roughly 79,000, 15% have a hit. Unmarked numbers belong to inactive results. Active and inactive are the calls of the source. No stated cut-off is given here; in the data, active means growth inhibition above about 70%; inactive means the rest.

Assay: NCI Yeast Anticancer Drug Screen. Data for the wt1 strain (AID 149);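 further: 0% = growth of vehicle-treated wt1 cultures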
Details: S. cerevisiae wt1 strain (SPY 50644) growth inhibition, hits give high values
Method: Growth inhibition of yeast strains with defined genetic alterations is measured as a screen for potential anti-cancer activity. Selected strains with alterations in DNA damage repair or cell cycle control were exposed to compounds and growth inhibition was measured relative to vehicle treated controls. The strain used in this assay is wt1

Row | Compound | growth inhibition (at 1.2 µM) | growth inhibition (at 3.7 µM) | growth inhibition (at 11.0 µM) | growth inhibition (at 33.0 µM) | growth inhibition (at 100.0 µM)
1 | CCCCC(CC)C(=O)[O][Sn]([CH2]CCC)([CH2]CCC)[O]C(=O)C(CC)CCCC (stereo not given) | -14% | -7% | 46% | 93% (active) | 98% (active)
2 | C[CH2][Sn]([CH2]C)([O]C(=O)C(N)Cc1ccccc1)[O]C(=O)C(N)Cc1ccccc1 (stereo not given) | 1% | 1% | 14% | 19% | 54%
3 | Cc1nc(-c2cc3cc([N+](=O)[O-])ccc3oc2=O)cs1 | -5% | 5% | 11% | 25% | 92% (active)
4 | CN(C)/C=C/c1nnc([N+](=O)[O-])s1 | -7% | -8% | -10% | -1% | 98% (active)
5 | O=C1c2ccccc2C(=O)N1CCCC(=O)n1cc(F)c(=O)[nH]c1=O | -51% | -43% | -26% | -21% | 34%
6 | C[Si](C)(C)/C=C/CCNC(C#N)c1ccccc1 (stereo not given) | 3% | -2% | 41% | 35% | 95% (active)
7 | NCCNCCNc1ccc(NCCNCCN)c2c1C(=O)c1c(O)ccc(O)c1C2=O | -49% | -2% | -4% | 0% | 12%
8 | COc1oc(C(=O)NC2CCCCC2)c(-c2ccc(Cl)cc2)c1S(=O)(=O)c1ccccc1 | -19% | -5% | 68% | 91% (active) | 87% (active)
